From ChEMBL document CHEMBL3988442, “University of Dundee, Small-Polar-MMV Screening Library” (2021) come the findings set out here.

About 13,000 (27%) of roughly 48,000 compounds showed an effect of 50% or more. Some of the results follow.

For this assay, the system named is Wolbachia pipientis. Put plainly: Anti-Wolbachia Cell-Based Screen. More on the design: scale not given: in the data most compounds retested in dose-response had high values. As to conditions: 5 µM. The assay is classed as functional.
As to `CN(C)C(=O)CO[C@@H]1CN(Cc2ccccc2F)[C@@H]2CCCO[C@@H]21.O=C(O)C(F)(F)F`, the “Percent Effect” value is -3.753%. On to `CC(C)CNC(=O)C(C)N1CCN(C2CCN(C(C)C)CC2)CC1` (configuration not stated), for which the “Percent Effect” value was -39.91%. With `OC[C@@H](O)CN(CCC(F)(F)F)c1ncccn1`, the “Percent Effect” value amounted to -5.207%.

As for `c1ccc(OCCCNCCn2cccn2)cc1`, the “Percent Effect” value is on record as 7.776%. Next, `O=C(C1CCS(=O)(=O)CC1)N1CCC(c2ccc(F)cc2)C1` (configuration not stated): -11.81%; `CC(C)CN1C(=O)C2(CCN(Cc3ccc(F)cc3)C2)c2ccccc21` (configuration not stated): 132%. As to `Cc1nc(CNC2CCN(Cc3ccccc3)C2)sc1C` (configuration not stated), the “Percent Effect” value is -5.508%. `CCn1ccc(-c2cc(NCCCOc3cccc(C)c3)nc(C)n2)n1`: the “Percent Effect” value is on record as 179.6%. Next, `CS(=O)(=O)c1cc(Cl)cnc1C1CCN(C(=O)C2CCOCC2)CC1`: 98%; `COCc1nc(CN2CC(=O)N(C)c3ccccc3C2=O)no1`: -2.193%. Turning to `Cc1ccc(CN2CCN(CC(=O)N(C)C)[C@@H]3CS(=O)(=O)C[C@@H]32)cc1C`, the “Percent Effect” value is recorded as 8.037%. With `Cc1cc(-c2ccccc2C(=O)O)nc(C2CCCN2S(C)(=O)=O)n1` (configuration not stated), the “Percent Effect” value is on record as 105.2%. Take `CCc1nccn1C1CCCN(C(=O)CCc2nccs2)C1` (configuration not stated): the “Percent Effect” value was 3.707%.

For the molecule `CCc1nsc(N2CCn3c(nnc3C(F)(F)F)C2)n1`, the “Percent Effect” value is on record as 3.315%. In the case of `CN1CCN(C(=O)c2ccnc(N3CCOC(C(F)(F)F)C3)c2)CC1` (configuration not stated), the “Percent Effect” value turned out to be 130.4%. `Cc1noc(C)c1CN1CCn2c(COC(C)C)nnc2C1`: the “Percent Effect” value is reported as -15.51%.

For the molecule `CC(=O)N1CCCC2(CCN(C(=O)c3nccnc3N)CC2)C1`, the “Percent Effect” value was -5.274%. Next, `COc1ccc2nnc(CCCC(=O)NCCC3=CCCCC3)n2n1`: 8.382%; `CCCc1nnc(C(=O)N(C)Cc2ccc(OC)cc2)o1`: 16.32%; `Nc1nc2c(c(NCc3ccncc3)n1)CCCC2`: -16.82%.

`Cn1cnc2c(-c3cccnc3)nc(C3CCN(S(C)(=O)=O)CC3)cc21`: the “Percent Effect” value is -22.74%. Under `Cc1cccc2sc(NC(=O)CN3CCCC4(CC3)CNC(=O)O4)nc12` (configuration not stated) stands -7.394%; under `CCCC(NC(=O)c1cnccn1)c1nnc2ccccn12` (configuration not stated), 41.87%.

`CCc1ccc2nc(C)cc(C(=O)N[C@@H]3CNC[C@H]3O)c2c1`: the “Percent Effect” value is on record as -12.87%. As for `N[C@H]1CN(S(=O)(=O)c2cccnc2)C[C@@H]1C1CC1`, the “Percent Effect” value is -0.9551%. For the molecule `CCCc1nc(C(C)(C)NC(=O)c2ccnn2C)no1`, the “Percent Effect” value is 9.786%. On to `C1CCCN(c2nc(C3CC3)ns2)CC1`, for which the “Percent Effect” value amounted to 16.93%. On to `CCC(Nc1ccc(Oc2ccccc2OC)cc1)C(N)=O` (configuration not stated), for which the “Percent Effect” value is 11.69%.

Regarding `Cc1nn(C)c(C)c1C1CCCN1Cc1nc(C2CC2)no1` (configuration not stated), the “Percent Effect” value was -2.837%.

On to `O=C1CCSCC(C(=O)N2CCN(C3CCCCC3)CC2)N1` (configuration not stated), for which the “Percent Effect” value is 2.707%. Turning to `CC(C)C(Sc1nnnn1C1CC1)C(=O)NCc1cccnc1` (configuration not stated), the “Percent Effect” value was determined as 0.8079%.

`CC(C)n1cnnc1CN(C)C1CCCNC1` (configuration not stated): the “Percent Effect” value is recorded as -12.15%. For the molecule `CCc1cc(N(C)Cc2nonc2C)nc(N2CCOCC2)n1`, the “Percent Effect” value is listed as -1.429%.

For `CNC(=O)C(C)CN(C)C(=O)Nc1ccc(F)c(-n2cccc2)c1` (configuration not stated), the “Percent Effect” value is on record as -4.138%. As to `O=C(O)c1cccnc1CN1CCOc2ccccc2C1`, the “Percent Effect” value is listed as -4.779%. `CNc1cc(C)nc(-c2cc(NC3CCNCC3)nc3[nH]ccc23)n1`: the “Percent Effect” value is 81.74%. Take `CCOCCn1c(=O)n(Cc2ccc(F)cc2)c2ncc(C(=O)O)cc21`: the “Percent Effect” value is on record as 0.5283%. Take `CCn1nccc1CNc1[nH]cnc2nc(C)nc1-2`: the “Percent Effect” value was 100.2%. As for `CSCCC(Nc1nc(C)cc(C)n1)C(=O)NC1CCCC1` (configuration not stated), the “Percent Effect” value was 67.42%.

As for `Cc1ccc(-c2[nH]c3ccccc3c2C(=O)O)c(C)c1`, the “Percent Effect” value stood at 112.6%. Regarding `COc1ccccc1OC1CCN(C(=O)CCCn2ccnc2)CC1`, the “Percent Effect” value was 6.898%.

As to `COCCN1CCC(c2nc3ccc(NC4CCC4)cn3n2)CC1.O=C(O)C(F)(F)F`, the “Percent Effect” value turned out to be 99.27%. Take `CC(C)(C)c1coc([C@@H]2COCCN2Cc2ncc[nH]2)n1`: the “Percent Effect” value is on record as -0.9304%. With `c1ccc2sc(N3CCCC4(CCOC4)C3)nc2c1` (configuration not stated), the “Percent Effect” value came out at -24.88%. Under `C=C(C)COc1cccc(C(=O)N2CCC3(CC2)CN(C)CCN3C)c1` stands -0.7727%; under `CCn1cnnc1CNC(=O)N1CCN(C(C)C)CC1`, 131.3%. As to `Cn1cnnc1C1CCN(C(=O)Cc2ccc3c(c2)OCCO3)CC1`, the “Percent Effect” value is recorded as 14.42%.

Take `CC(CNC(=O)c1nc(N2CCOCC2)ncc1Cl)c1ccccc1` (configuration not stated): the “Percent Effect” value is reported as -18.26%. On to `CSc1ccc(NC(=O)NCC(O)C2CC2)cc1F` (configuration not stated), for which the “Percent Effect” value is on record as -6.513%. Take `N#CCc1ccc(NC(=O)N[C@H](CO)Cc2ccc(O)cc2)cc1`: the “Percent Effect” value was -6.882%. Next, `CCOCC1CN(C(=O)c2ccoc2C)Cc2cnn(C)c21` (configuration not stated): 98.5%; `CC(c1nccs1)N(C)Cc1ccc(CCC(C)(C)O)cc1` (configuration not stated): -1.522%.
